In PubChem BioAssay AID1159580 (chemical genetic matrix, 2015):
The campaign covered roughly 5,500 compounds. About 2,000 (36%) were called active. About 18% were inconclusive and are not listed. Rule as the data show it: active = normalized growth mostly below about 0.91 (no sharp cut-off); inconclusive = no clear call, values can overlap the other calls; inactive = mostly above about 0.92. The list shows a part of the results.

Experiment: chemical genetic growth profiling, strain panel (AID 1159580);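 also: tested at 20 µM; growth read once vehicle control cultures reached saturation at 30 °C; 1 = growth at the plate median or of vehicle wells; lower values mean less growth of the strain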
Conditions: growth OD

Measured: normalized growth

CC(=O)N[C@@H](CCC(=O)O)C(=O)O
inactive: S. cerevisiae deletion strains, locus YJR075W, strain HOC1, hits give low values 1 | S. cerevisiae deletion strains, locus YKL009W, strain mrt4, hits give low values 1.06 | S. cerevisiae deletion strains, locus YKL068W, hits give low values 0.995 | S. cerevisiae deletion strains, locus YKL085W, strain MDH1 (second series), hits give low values 1.01 | S. cerevisiae deletion strains, locus YKL085W, strain MDH1, hits give low values 1.01 | S. cerevisiae deletion strains, locus YKL160W, strain elf1, hits give low values 1.04 | S. cerevisiae deletion strains, locus YKL190W, strain CNB1, hits give low values 1.01 | S. cerevisiae deletion strains, locus YKR001C, strain vps1, hits give low values 1.01 | S. cerevisiae deletion strains, locus YKR026C, strain gcn3, hits give low values 1.01 | S. cerevisiae deletion strains, locus YKR091W, strain srl3, hits give low values 1.02 | S. cerevisiae deletion strains, locus YLL001W, strain dnm1, hits give low values 0.996 | S. cerevisiae deletion strains, locus YLL026W, hits give low values 1.01 | S. cerevisiae deletion strains, locus YLL041C, strain sdh2, hits give low values 1.03 | S. cerevisiae deletion strains, locus YLR027C, strain aat2, hits give low values 1.02 | S. cerevisiae deletion strains, locus YLR039C, strain RIC1, hits give low values 1.02 | S. cerevisiae deletion strains, locus YLR058C, strain SHM2, hits give low values 0.999 | S. cerevisiae deletion strains, locus YLR102C, strain apc9, hits give low values 1.01 | S. cerevisiae deletion strains, locus YLR113W, strain HOG1, hits give low values 0.999 | S. cerevisiae deletion strains, locus YLR221C, strain rsa3, hits give low values 1 | S. cerevisiae deletion strains, locus YLR258W, strain gsy2, hits give low values 1.03 | S. cerevisiae deletion strains, locus YLR262C, strain YPT6 (second series), hits give low values 1.03 | S. cerevisiae deletion strains, locus YLR262C, strain YPT6, hits give low values 0.998 | S. cerevisiae deletion strains, locus YLR268W, strain sec22, hits give low values 1.06 | S. cerevisiae deletion strains, locus YLR320W, strain mms22, hits give low values 1.01 | S. cerevisiae deletion strains, locus YLR330W, strain CHS5, hits give low values 1.01 | S. cerevisiae deletion strains, locus YLR342W, strain FKS1 (second series), hits give low values 1.05 | S. cerevisiae deletion strains, locus YLR342W, strain FKS1, hits give low values 1.01 | S. cerevisiae deletion strains, locus YLR357W, strain rsc2, hits give low values 0.997 | S. cerevisiae deletion strains, locus YLR370C, strain arc18, hits give low values 1.02 | S. cerevisiae deletion strains, locus YLR371W, strain rom2, hits give low values 1 | S. cerevisiae deletion strains, locus YLR384C, strain iki3, hits give low values 1.01 | S. cerevisiae deletion strains, locus YLR418C, strain cdc73, hits give low values 1.01 | S. cerevisiae deletion strains, locus YML016C, strain PPZ1, hits give low values 1 | S. cerevisiae deletion strains, locus YML032C, strain rad52, hits give low values 1.03 | S. cerevisiae deletion strains, locus YML120C, strain ndi1, hits give low values 1.01 | S. cerevisiae deletion strains, locus YML124C, strain tub3, hits give low values 1.01 | S. cerevisiae deletion strains, locus YMR058W, strain fet3, hits give low values 1.02 | S. cerevisiae deletion strains, locus YMR078C, strain ctf18, hits give low values 1.01 | S. cerevisiae deletion strains, locus YMR125W, strain sto1, hits give low values 1.01 | S. cerevisiae deletion strains, locus YMR129W, hits give low values 1.01 | S. cerevisiae deletion strains, locus YMR205C, strain PFK2, hits give low values 1.01 | S. cerevisiae deletion strains, locus YMR223W, strain ubp8, hits give low values 1 | S. cerevisiae deletion strains, locus YMR231W, strain pep5, hits give low values 1.02 | S. cerevisiae deletion strains, locus YMR263W, strain SAP30, hits give low values 1.01 | S. cerevisiae deletion strains, locus YMR307W, strain GAS1, hits give low values 1.04 | S. cerevisiae deletion strains, locus YNL067W, strain RPL9B, hits give low values 1.01 | S. cerevisiae deletion strains, locus YNL071W, strain lat1, hits give low values 1.02 | S. cerevisiae deletion strains, locus YNL153C, strain GIM3, hits give low values 1.01 | S. cerevisiae deletion strains, locus YNL183C, strain NPR1, hits give low values 0.907 | S. cerevisiae deletion strains, locus YNL209W, strain ssb2, hits give low values 1.03 | S. cerevisiae deletion strains, locus YNL233W, strain BNI4, hits give low values 1.01 | S. cerevisiae deletion strains, locus YNL248C, strain rpa49, hits give low values 1.02 | S. cerevisiae deletion strains, locus YNL250W, strain rad50, hits give low values 1 | S. cerevisiae deletion strains, locus YNL271C, strain bni1, hits give low values 1.02 | S. cerevisiae deletion strains, locus YNL298W, strain CLA4, hits give low values 1.01 | S. cerevisiae deletion strains, locus YNL307C, strain MCK1, hits give low values 1.02 | S. cerevisiae deletion strains, locus YNL322C, strain KRE1 (second series), hits give low values 1.01 | S. cerevisiae deletion strains, locus YNR049C, strain mso1, hits give low values 1.02 | S. cerevisiae deletion strains, locus YNR052C, strain pop2, hits give low values 1.02 | S. cerevisiae deletion strains, locus YOL006C, strain TOP1, hits give low values 1.06 | S. cerevisiae deletion strains, locus YOL012C, strain htz1 0.888 | S. cerevisiae deletion strains, locus YOL147C, strain pex11, hits give low values 1.01 | S. cerevisiae deletion strains, locus YOR001W, strain rrp6, hits give low values 0.988 | S. cerevisiae deletion strains, locus YOR061W, strain CKA2, hits give low values 1.01 | S. cerevisiae deletion strains, locus YOR069W, strain VPS5, hits give low values 1.01 | S. cerevisiae deletion strains, locus YOR070C, strain gyp1, hits give low values 1.03 | S. cerevisiae deletion strains, locus YOR080W, strain dia2, hits give low values 1.04 | S. cerevisiae deletion strains, locus YOR083W, strain WHI5, hits give low values 1.03 | S. cerevisiae deletion strains, locus YOR106W, strain vam3, hits give low values 1.03 | S. cerevisiae deletion strains, locus YOR136W, strain idh2, hits give low values 0.993 | S. cerevisiae deletion strains, locus YOR144C, strain elg1, hits give low values 1.01 | S. cerevisiae deletion strains, locus YOR184W, strain ser1, hits give low values 1.02 | S. cerevisiae deletion strains, locus YOR231W, strain MKK1, hits give low values 0.973 | S. cerevisiae deletion strains, locus YOR265W, strain rbl2, hits give low values 1.01 | S. cerevisiae deletion strains, locus YOR270C, strain vph1, hits give low values 1.11 | S. cerevisiae deletion strains, locus YOR290C, strain snf2, hits give low values 1.05 | S. cerevisiae deletion strains, locus YOR316C, strain cot1, hits give low values 1 | S. cerevisiae deletion strains, locus YPL051W, strain arl3, hits give low values 1.03 | S. cerevisiae deletion strains, locus YPL055C, strain LGE1, hits give low values 0.977 | S. cerevisiae deletion strains, locus YPL078C, strain atp4, hits give low values 1.03 | S. cerevisiae deletion strains, locus YPL106C, strain sse1, hits give low values 1.02 | S. cerevisiae deletion strains, locus YPL240C, strain hsp82, hits give low values 1.03 | S. cerevisiae deletion strains, locus YPL256C, strain CLN2, hits give low values 0.956 | S. cerevisiae deletion strains, locus YPR119W, strain clb2, hits give low values 1 | S. cerevisiae deletion strains, locus YPR141C, strain kar3, hits give low values 1.01 | S. cerevisiae deletion strains, locus YPR163C, strain tif3, hits give low values 1.01 | S. cerevisiae deletion strains, locus YPR167C, strain met16, hits give low values 1 | S. cerevisiae deletion strains, strain wtn01, hits give low values 1.02 | S. cerevisiae strains, strain wild type, hits give low values 1.01
